According to PubChem BioAssay AID686979 (National Center for Advancing Translational Sciences (NCATS), 2013):
The whole screen tested about 420,000 compounds, of which about 50,000 (12%) were called active. Another 26% or so got no clear call; they are omitted. The call rests on the fitted dose curve; in most records, active means well fitted inhibition curve with a large enough effect; inconclusive means small, poorly fitted or top-dose-only effect; inactive means flat fitted curve, though single readings scatter. The full list was thinned out, with actives kept by preference.
On the % scale 0 is the no-effect control and ±100 the full control effect; potency means the concentration at half of the fitted maximal effect.

Test: qHTS for Inhibitors of human tyrosyl-DNA phosphodiesterase 1 (TDP1): qHTS in cells in presence of CPT; further: nearly all actives have a fitted effect of over 55% in size
Details: chicken DT40 Tdp1-/-;hTDP1 cells + 20 nM CPT, ATP luminescence, 48 h; series mostly up to 46.2 µM; activity change, negative = growth inhibition: at the top concentration
How it was run: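 Cell growth measured by CellTiter-Glo luminescence after a minimum 48 h, 37 C compound exposure with 20 nM CPT in Tdp1-knockout DT40 cells stably expressing hTDP1, seeded 400/well; qHTS titration format.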
For `CC(C)C(OC(=O)c1cccs1)C(=O)NC1CCCCC1` (stereo unspecified), the “activity change, negative = growth inhibition” value was -15% (inactive).
In the case of `COc1cc(SC#N)ccc1N=Cc1c(C)[nH]n(-c2ccc(C)cc2)c1=O`, the Potency is reported as 2.59 µM (active).
With `COc1cnc(-c2ccccn2)nc1Oc1ccc(C(C)(C)C)cc1` the Potency was 3.66 µM (active).
For `C[C@H](CO)N1C[C@H](C)[C@H](CN(C)CC2CC2)Oc2ccc(NC(=O)CCN3CCOCC3)cc2C1=O`, the “activity change, negative = growth inhibition” value was 9.49% (inactive).
With `COc1ccc(C(=O)CN2C(=O)NC(C)(c3ccc(C)cc3)C2=O)cc1OC` (stereo unspecified) the “activity change, negative = growth inhibition” value was -22.9% (inactive).
For `CC(NC(=O)c1ccccc1SCC(=O)N1CCCC1)c1ccccc1` (stereo unspecified), the “activity change, negative = growth inhibition” value was -7.91% (inactive).
For `O=C(C1CCN(S(=O)(=O)c2cnc[nH]2)CC1)N1CCN(Cc2ccc3c(c2)OCO3)CC1`, the Potency was 20.6 µM (active).
With `COc1cccc(/C=C/C(=O)Nc2ccc3c(c2)OCCO3)c1` the “activity change, negative = growth inhibition” value was -16.5% (inactive).
In the case of `COc1ccc(NC(=O)c2cc3cc(C)ccc3n2C)cc1`, the “activity change, negative = growth inhibition” value is reported as -22.3% (inactive).
In the case of `Cc1noc(C)c1-c1cc(NCc2cccnc2)ncn1`, the “activity change, negative = growth inhibition” value is reported as -6.05% (inactive).
For `COc1ccccc1-c1cc(C(F)(F)F)nc(S(=O)(=O)CCCC(=O)Nc2cc(C)ccc2O)n1`, the “activity change, negative = growth inhibition” value was -25.6% (inactive).
With `CCC1(CC)NC(=O)N(Cc2nc3ccccc3s2)C1=O` the “activity change, negative = growth inhibition” value was 8.86% (inactive).
In the case of `CCCc1ccc(C(=O)COC(=O)CN2C(=O)NC3(CCCCC3C)C2=O)cc1` (stereo unspecified), the “activity change, negative = growth inhibition” value is reported as -21.8% (inactive).
In the case of `Cc1ccc(CN(C)C[C@@H]2OCc3cnnn3CCCC(=O)N([C@@H](C)CO)C[C@H]2C)cc1`, the “activity change, negative = growth inhibition” value is reported as -7.27% (inactive).
In the case of `COCc1c(C(=O)N/N=C(\C)c2ccncc2)nnn1-c1nonc1N`, the “activity change, negative = growth inhibition” value is reported as 5.2% (inactive).
With `Cc1cc(=O)oc2c3c(cc(OCC(=O)NCCC(=O)N[C@@H](C)C(=O)O)c12)OC(C)(C)CC3` the “activity change, negative = growth inhibition” value was 0.114% (inactive).
With `Cc1nc(-c2ccccc2)sc1C(=O)/C=C/c1ccccc1` the Potency was 23.1 µM (active).
With `O=S(=O)(NCc1ccccc1Br)c1ccccc1Br` the “activity change, negative = growth inhibition” value was -15.5% (inactive).
In the case of `Cc1ccc(OCC(=O)OCc2cc(=O)n3nc(C4CC4)sc3n2)cc1C`, the “activity change, negative = growth inhibition” value is reported as 4.85% (inactive).
With `O=C(CNC(=O)c1cccnc1)N/N=C/c1cc(Br)c(O)c(Br)c1` the “activity change, negative = growth inhibition” value was -5.42% (inactive).
For `COc1cccc(NC(=O)COc2cccnc2[N+](=O)[O-])c1`, the “activity change, negative = growth inhibition” value was -22.7% (inactive).
For `O=C(c1cc(-c2ccc(Cl)s2)nc2ccccc12)N1CCOCC1`, the “activity change, negative = growth inhibition” value was -5.37% (inactive).
In the case of `CCCCn1c(N)c(N(CCC(C)C)C(=O)COC(=O)c2cccnc2OCC)c(=O)[nH]c1=O`, the “activity change, negative = growth inhibition” value is reported as -10.1% (inactive).
For `COc1ccc(N2CCN(C(=O)CCNC(=O)c3ccc(Br)cc3)CC2)cc1`, the “activity change, negative = growth inhibition” value was -25% (inactive).
In the case of `O=C(COc1coc(CN2CCN(c3ccccc3F)CC2)cc1=O)N1CCc2ccccc21`, the “activity change, negative = growth inhibition” value is reported as -16.5% (inactive).
In the case of `Cc1[nH]nc(SCC(=O)NCC(C)C)c1[N+](=O)[O-]`, the “activity change, negative = growth inhibition” value is reported as 2.73% (inactive).
For `C/C(=N\Nc1nc(Nc2ccccc2)nc(N2CCOCC2)n1)c1cccs1`, the Potency was 23.1 µM (active).
In the case of `CN(C)C(=O)c1cccn(Cc2cccc(C(F)(F)F)c2)c1=O`, the “activity change, negative = growth inhibition” value is reported as -13.1% (inactive).
For `COc1cccc(/C=C2/SC(=S)N(CC(=O)NC3C=CS(=O)(=O)C3)C2=O)c1` (stereo unspecified), the “activity change, negative = growth inhibition” value was -24.6% (inactive).
In the case of `Cc1ccc(C(=O)CSc2nnc(Cn3nnc4ccccc43)n2C)cc1`, the “activity change, negative = growth inhibition” value is reported as -21% (inactive).
With `CC1CCN(C(=O)CSc2nnc(-c3ccco3)n2N)CC1` the “activity change, negative = growth inhibition” value was 1.45% (inactive).
With `COc1cc(C2NC(=O)NC(c3ccccc3)=C2C(C)=O)c(Br)cc1OCC(N)=O` (stereo unspecified) the “activity change, negative = growth inhibition” value was -2.61% (inactive).
With `CCOC(=O)C1CCCN(C(=O)CN(c2ccc(OC)cc2)S(=O)(=O)c2c(C)noc2C)C1` (stereo unspecified) the “activity change, negative = growth inhibition” value was -48.7% (inactive).
For `C[n+]1ccc(C(=O)NCc2ccccc2)cc1`, the “activity change, negative = growth inhibition” value was 2.67% (inactive).
For `CCOC(=O)c1c(C)[nH]c(C)c1S(=O)(=O)N(C)CC(=O)Nc1ccccc1C`, the “activity change, negative = growth inhibition” value was -0.387% (inactive).
With `OC(COc1ccc(Br)cc1)CN1CCCC1` (stereo unspecified) the “activity change, negative = growth inhibition” value was -4.36% (inactive).
For `C/C(=N\NC(=O)c1ccccc1C)c1ccc(N2CCOCC2)cc1`, the “activity change, negative = growth inhibition” value was -5.61% (inactive).
In the case of `O=C(NCCc1ccccn1)c1cc(-c2ccc(Cl)cc2)nc2ccccc12`, the Potency is reported as 13 µM (active).
With `O=C(NCCC1CCCCN1S(=O)(=O)c1cccs1)C(=O)Nc1ccc(F)cc1F` (stereo unspecified) the Potency was 2.91 µM (active).
In the case of `O=c1cc(O)c(-c2cccc(C(F)(F)F)c2)c(Cl)[nH]1`, the “activity change, negative = growth inhibition” value is reported as -0.16% (inactive).
In the case of `COc1ccc(OC)c(/C=C/C(=O)OCC(=O)Nc2ccc3c(c2)OCCO3)c1`, the Potency is reported as 20.6 µM (active).
In the case of `CC(C)C(NS(=O)(=O)c1cccs1)C(=O)Nc1nc(C(C)(C)C)cs1` (stereo unspecified), the Potency is reported as 16.4 µM (active).
In the case of `COc1ccccc1OCCOc1ccc(/C=N/n2cnnc2)cc1`, the “activity change, negative = growth inhibition” value is reported as -3.17% (inactive).
In the case of `Cn1c(=O)c2sccc2n2c(CCC(=O)NCc3ccccc3Cl)nnc12`, the “activity change, negative = growth inhibition” value is reported as -19% (inactive).
In the case of `COc1cccc(-c2cc(C(=O)N/N=C/c3ccc(OC)c(COC(C)=O)c3)c3ccccc3n2)c1`, the Potency is reported as 8.2 µM (active).
In the case of `Cc1cs/c(=N\N=C\c2ccc(O)cc2)n1Cc1ccco1`, the “activity change, negative = growth inhibition” value is reported as -14.2% (inactive).
For `CCOC(=O)Cc1cc(=O)[nH]c(/N=C(\N)Nc2ccc(OC)cc2)n1`, the “activity change, negative = growth inhibition” value was -18.9% (inactive).
In the case of `CCC1(CC)C(=O)C2=C3C1[C@H](C(=O)OC)C=C(C(=O)OC)C[C@H]3[C@H]1C(=O)N(Cc3ccccc3)C(=O)[C@H]1[C@H]2C` (stereo partly specified), the Potency is reported as 4.61 µM (active).
With `CC(=O)Nc1ccc(S(=O)(=O)N2CCN(S(=O)(=O)c3cccs3)CC2)cc1` the “activity change, negative = growth inhibition” value was 4.79% (inactive).
With `O=C(Nc1cccc([N+](=O)[O-])c1)Nn1cnnc1` the “activity change, negative = growth inhibition” value was -8.2% (inactive).
For `O=C(CN1CCOc2ccccc21)N1CCC(Cc2ccccc2)CC1`, the Potency was 13 µM (active).
